Assay results from article PMC4336329 (PLoS ONE, 2015).
About 14,000 (4.5%) of roughly 310,000 compounds showed an effect of 50% or more. Effects have a minus sign here. This is one part of a sample in which strong results are shown more often than they occur.

Molecular target: human ether-à-go-go-related gene (hERG) potassium channel (human, UniProt Q12809)
Test: primary screen, population patch clamp on CHO cells stably expressing hERG; higher = less effect of the substance
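Further: peak tail current of the secondary pulse compared with the same well before compound.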

Chain of human ether-à-go-go-related gene (hERG) potassium channel (Q12809 whole entry, looked up): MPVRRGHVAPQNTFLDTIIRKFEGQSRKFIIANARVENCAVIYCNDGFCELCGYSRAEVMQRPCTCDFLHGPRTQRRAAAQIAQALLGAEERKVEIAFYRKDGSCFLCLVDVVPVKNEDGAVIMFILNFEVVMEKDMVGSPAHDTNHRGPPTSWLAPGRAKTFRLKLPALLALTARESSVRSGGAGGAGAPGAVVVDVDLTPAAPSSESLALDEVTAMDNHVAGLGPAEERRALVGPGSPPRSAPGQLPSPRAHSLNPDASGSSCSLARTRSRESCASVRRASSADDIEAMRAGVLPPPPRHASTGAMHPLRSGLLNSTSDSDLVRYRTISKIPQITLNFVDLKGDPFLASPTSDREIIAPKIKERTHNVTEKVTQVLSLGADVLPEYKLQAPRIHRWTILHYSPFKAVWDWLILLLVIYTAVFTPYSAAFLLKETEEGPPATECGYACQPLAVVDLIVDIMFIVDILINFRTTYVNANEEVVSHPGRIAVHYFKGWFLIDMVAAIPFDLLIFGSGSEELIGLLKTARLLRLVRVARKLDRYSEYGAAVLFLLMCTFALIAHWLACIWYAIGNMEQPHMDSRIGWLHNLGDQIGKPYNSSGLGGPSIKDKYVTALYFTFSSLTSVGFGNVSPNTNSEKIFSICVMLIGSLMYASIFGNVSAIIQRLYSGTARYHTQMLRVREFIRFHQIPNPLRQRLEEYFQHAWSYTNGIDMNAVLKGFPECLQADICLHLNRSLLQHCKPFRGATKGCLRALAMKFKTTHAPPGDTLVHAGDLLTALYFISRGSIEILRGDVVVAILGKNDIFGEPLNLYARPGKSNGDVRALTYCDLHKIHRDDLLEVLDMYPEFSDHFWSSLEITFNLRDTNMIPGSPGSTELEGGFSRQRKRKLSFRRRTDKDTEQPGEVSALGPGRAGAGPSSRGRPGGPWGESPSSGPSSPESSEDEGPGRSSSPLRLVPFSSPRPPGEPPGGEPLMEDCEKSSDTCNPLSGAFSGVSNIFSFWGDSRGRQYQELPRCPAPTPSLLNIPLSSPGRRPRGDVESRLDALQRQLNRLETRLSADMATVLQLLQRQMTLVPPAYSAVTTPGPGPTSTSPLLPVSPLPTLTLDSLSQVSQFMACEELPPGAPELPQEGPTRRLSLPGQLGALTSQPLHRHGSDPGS

Which “hERG current change (%, negative = inhibition) at 10uM” value does the source give for `CC(=O)c1ccc(N(C(=O)CNC(=O)c2ccco2)C(C(=O)NC2CCCC2)c2ccncc2)cc1` (stereo not shown) here?
The value was 20.3%.

Which “hERG current change (%, negative = inhibition) at 10uM” value does the source give for `Cc1nc(CCNC(=O)c2cc(COc3ccc(F)cc3Cl)on2)sc1C` here?
Its value is -22.4%.

With `O=C1CC(N2CCN(c3nc4ccccc4s3)CC2)C(=O)N1c1ccc(F)cc1` (stereo not shown) as the compound, how does the “hERG current change (%, negative = inhibition) at 10uM” value read?
The value was -53.5%.

`O=S(=O)(c1ccc(N2CCOCC2)c(Cl)c1)N1CCOCC1` was tested. Which “hERG current change (%, negative = inhibition) at 10uM” value did it give?
Its value is 15.5%.

With `CC1CCCCN1CCCNc1c(C=O)c(=O)[nH]c2ccccc12` (stereo not shown) as the compound, how does the “hERG current change (%, negative = inhibition) at 10uM” value read?
The value was -3.96%.

`O=C(Nc1ccc(F)cc1F)C1CCN(c2ncnc3c2sc2cccc(F)c23)CC1` was tested. Which “hERG current change (%, negative = inhibition) at 10uM” value did it give?
The value was 3.98%.

For `CCCN(c1ccccc1C(=O)O)S(=O)(=O)c1ccc2c(c1)n(C)c(=O)n2C`, which “hERG current change (%, negative = inhibition) at 10uM” value is on record?
The value was 19.8%.

How did the “hERG current change (%, negative = inhibition) at 10uM” value turn out when `Cc1nn(C2CCOC(C)(C)C2)c2c1C(c1ccc(OC(C)C)cc1)SCC(=O)N2` (stereo not shown) was run?
The value was -15.5%.

How did the “hERG current change (%, negative = inhibition) at 10uM” value turn out when `O=C(COC(=O)c1ccc(F)cc1)Nc1cc(S(=O)(=O)N2CCOCC2)ccc1N1CCCC1` was run?
The value was -28.2%.

With `NC(=O)C1CCN(C2=C(NS(=O)(=O)c3ccc(Br)cc3)C(=O)c3ccccc3C2=O)CC1` as the compound, how does the “hERG current change (%, negative = inhibition) at 10uM” value read?
Its value is -72.1%.

Which “hERG current change (%, negative = inhibition) at 10uM” value does the source give for `Br.O=C(CN1CCCCC1)c1ccc(OC(F)F)cc1` here?
The value was -69.6%.

`CCN(CC)S(=O)(=O)c1cc(NC(=O)CCNC(=O)c2ccccc2Cl)ccc1C` was tested. Which “hERG current change (%, negative = inhibition) at 10uM” value did it give?
Its value is -11.5%.

For `O=C(Oc1ccc(/C=N/Nc2nc(N3CCCCC3)nc(N3CCCCC3)n2)cc1)c1ccco1`, which “hERG current change (%, negative = inhibition) at 10uM” value is on record?
Its value is -9.1%.

For `Brc1ccc2ncnc(NCc3cccnc3)c2c1`, which “hERG current change (%, negative = inhibition) at 10uM” value is on record?
Its value is -60.2%.

With `O=C(Nc1ncc(Br)s1)C1CCCN1S(=O)(=O)c1cccc2cccnc12` (stereo not shown) as the compound, how does the “hERG current change (%, negative = inhibition) at 10uM” value read?
Its value is -3.36%.

`Cc1ncc(CN2CCCC(C(=O)c3cccc(Cl)c3)C2)s1` (stereo not shown) was tested. Which “hERG current change (%, negative = inhibition) at 10uM” value did it give?
Its value is -13.6%.

With `NC(=O)NC(=O)CN1C(=O)NC(c2ccccc2)(c2ccccc2)C1=O` as the compound, how does the “hERG current change (%, negative = inhibition) at 10uM” value read?
Its value is 4.8%.

With `Cc1ccc(C)c(NC(=O)C(c2ccccc2)N2CCOCC2)c1` (stereo not shown) as the compound, how does the “hERG current change (%, negative = inhibition) at 10uM” value read?
The value was -10.6%.

For `C/C(NC(=O)c1ccccc1)=C1/C(=O)CC2C1C2(C)C` (stereo not shown), which “hERG current change (%, negative = inhibition) at 10uM” value is on record?
Its value is 2.15%.

Which “hERG current change (%, negative = inhibition) at 10uM” value does the source give for `O=C(CN1CCCCC1)N/N=C/c1cccc(Cl)c1` here?
Its value is -35.6%.

With `CCc1nc2ccc(C(=O)NCCCN3CCN(c4ccc(F)cc4)CC3)cc2nc1CC` as the compound, how does the “hERG current change (%, negative = inhibition) at 10uM” value read?
Its value is -66.4%.

With `COc1ccc(NC(=O)O/N=C/c2ccccc2)cc1` as the compound, how does the “hERG current change (%, negative = inhibition) at 10uM” value read?
Its value is -2.52%.
